# Read-outs that look alike come from different tables or passages of the source.
# Key:
# GAK = settings: read-out: apparent Kd, n = 1
# IKBKE = settings: read-out: apparent Kd, n = 1
substance,measurement,setting,value
Lestaurtinib,potency estimated from few doses,"GAK; compound concentrations:100 nM and 1000 nM (sheet 'Lestaurtinib' of Supplementary Table 1),run:Lestaurtinib_02566_R1,Plate:MR014",580 nM
same,potency estimated from few doses,"GAK; compound concentrations:100 nM and 1000 nM (sheet 'Lestaurtinib' of Supplementary Table 1),run:Lestaurtinib_02566_R3,Plate:MR014",806 nM
same,potency estimated from few doses,"GAK; compound concentrations:100 nM and 1000 nM (sheet 'Lestaurtinib' of Supplementary Table 1),run:Lestaurtinib_02572_R1,Plate:MR015",486 nM
same,potency estimated from few doses,"GAK; compound concentrations:100 nM and 1000 nM (sheet 'Lestaurtinib' of Supplementary Table 1),run:Lestaurtinib_02572_R3,Plate:MR015",627 nM
same,potency estimated from few doses,"GAK; compound concentrations:100 nM and 1000 nM (sheet 'Lestaurtinib' of Supplementary Table 1),run:Lestaurtinib_02577_R1,Plate:MR016",484 nM
same,potency estimated from few doses,"GAK; compound concentrations:100 nM and 1000 nM (sheet 'Lestaurtinib' of Supplementary Table 1),run:Lestaurtinib_02577_R3,Plate:MR016",574 nM
same,potency estimated from few doses,"GAK; compound concentrations:100 nM and 1000 nM (sheet 'Lestaurtinib' of Supplementary Table 1),run:Lestaurtinib_02584_R1,Plate:MR017",641 nM
same,potency estimated from few doses,"GAK; compound concentrations:100 nM and 1000 nM (sheet 'Lestaurtinib' of Supplementary Table 1),run:Lestaurtinib_02584_R2,Plate:MR017",628 nM
same,potency estimated from few doses,"GAK; compound concentrations:100 nM and 1000 nM (sheet 'Lestaurtinib' of Supplementary Table 1),run:Lestaurtinib_02601_R1,Plate:MR018",786 nM
same,potency estimated from few doses,"GAK; compound concentrations:100 nM and 1000 nM (sheet 'Lestaurtinib' of Supplementary Table 1),run:Lestaurtinib_02601_R2,Plate:MR018",761 nM
same,potency estimated from few doses,"GAK; compound concentrations:100 nM and 1000 nM (sheet 'Lestaurtinib' of Supplementary Table 1),run:Lestaurtinib_02601_R3,Plate:MR018",56 nM
same,potency estimated from few doses,"GAK; compound concentrations:100 nM and 1000 nM (sheet 'Lestaurtinib' of Supplementary Table 1),run:Lestaurtinib_02606_R1,Plate:MR019",646 nM
same,potency estimated from few doses,"GAK; compound concentrations:100 nM and 1000 nM (sheet 'Lestaurtinib' of Supplementary Table 1),run:Lestaurtinib_02606_R2,Plate:MR019",729 nM
same,potency estimated from few doses,"GAK; compound concentrations:100 nM and 1000 nM (sheet 'Lestaurtinib' of Supplementary Table 1),run:Lestaurtinib_02624_R1,Plate:MR020",818 nM
same,potency estimated from few doses,"GAK; compound concentrations:100 nM and 1000 nM (sheet 'Lestaurtinib' of Supplementary Table 1),run:Lestaurtinib_02624_R2,Plate:MR020",627 nM
same,potency estimated from few doses,"GAK; compound concentrations:100 nM and 1000 nM (sheet 'Lestaurtinib' of Supplementary Table 1),run:Lestaurtinib_02624_R3,Plate:MR020",770 nM
same,potency estimated from few doses,"GAK; compound concentrations:100 nM and 1000 nM (sheet 'Lestaurtinib' of Supplementary Table 1),run:Lestaurtinib_02724_R1,Plate:MR021",577 nM
same,potency estimated from few doses,"GAK; compound concentrations:100 nM and 1000 nM (sheet 'Lestaurtinib' of Supplementary Table 1),run:Lestaurtinib_02724_R2,Plate:MR021",628 nM
same,potency estimated from few doses,"GAK; compound concentrations:100 nM and 1000 nM (sheet 'Lestaurtinib' of Supplementary Table 1),run:Lestaurtinib_02748_R1,Plate:MR024",455 nM
same,potency estimated from few doses,"GAK; compound concentrations:100 nM and 1000 nM (sheet 'Lestaurtinib' of Supplementary Table 1),run:Lestaurtinib_02748_R2,Plate:MR024",649 nM
same,potency estimated from few doses,"GAK; compound concentrations:100 nM and 1000 nM (sheet 'Lestaurtinib' of Supplementary Table 1),run:Lestaurtinib_02748_R3,Plate:MR024",731 nM
same,potency estimated from few doses,"GAK; compound concentrations:100 nM and 1000 nM (sheet 'Lestaurtinib' of Supplementary Table 1),run:Lestaurtinib_02752_R2,Plate:MR025",637 nM
same,potency estimated from few doses,"GAK; compound concentrations:100 nM and 1000 nM (sheet 'Lestaurtinib' of Supplementary Table 1),run:Lestaurtinib_02752_R3,Plate:MR025",696 nM
same,potency estimated from few doses,"GAK; compound concentrations:100 nM and 1000 nM (sheet 'Lestaurtinib' of Supplementary Table 1),run:Lestaurtinib_02766_R1,Plate:MR027",591 nM
same,potency estimated from few doses,"GAK; compound concentrations:100 nM and 1000 nM (sheet 'Lestaurtinib' of Supplementary Table 1),run:Lestaurtinib_02766_R2,Plate:MR027",36.2 nM
same,potency estimated from few doses,"GAK; compound concentrations:100 nM and 1000 nM (sheet 'Lestaurtinib' of Supplementary Table 1),run:Lestaurtinib_02766_R3,Plate:MR027",762 nM
same,potency estimated from few doses,"GAK; compound concentrations:100 nM and 1000 nM (sheet 'Lestaurtinib' of Supplementary Table 1),run:Lestaurtinib_02768_R1,Plate:MR028",728 nM
same,potency estimated from few doses,"GAK; compound concentrations:100 nM and 1000 nM (sheet 'Lestaurtinib' of Supplementary Table 1),run:Lestaurtinib_02768_R2,Plate:MR028",752 nM
same,potency estimated from few doses,"GAK; compound concentrations:100 nM and 1000 nM (sheet 'Lestaurtinib' of Supplementary Table 1),run:Lestaurtinib_02795_R1,Plate:MR022",828 nM
same,potency estimated from few doses,"GAK; compound concentrations:100 nM and 1000 nM (sheet 'Lestaurtinib' of Supplementary Table 1),run:Lestaurtinib_02802_R1,Plate:MR029",614 nM
same,potency estimated from few doses,"GAK; compound concentrations:100 nM and 1000 nM (sheet 'Lestaurtinib' of Supplementary Table 1),run:Lestaurtinib_02802_R2,Plate:MR029",635 nM
same,potency estimated from few doses,"GAK; compound concentrations:100 nM and 1000 nM (sheet 'Lestaurtinib' of Supplementary Table 1),run:Lestaurtinib_02896_R2,Plate:MR030",687 nM
same,potency estimated from few doses,"GAK; compound concentrations:100 nM and 1000 nM (sheet 'Lestaurtinib' of Supplementary Table 1),run:Lestaurtinib_02896_R3,Plate:MR030",634 nM
same,potency estimated from few doses,"GAK; compound concentrations:100 nM and 1000 nM (sheet 'Lestaurtinib' of Supplementary Table 1),run:Lestaurtinib_03172_R1,Plate:MR031",665 nM
same,potency estimated from few doses,"GAK; compound concentrations:100 nM and 1000 nM (sheet 'Lestaurtinib' of Supplementary Table 1),run:Lestaurtinib_03172_R2,Plate:MR031",786 nM
same,potency estimated from few doses,"GAK; compound concentrations:100 nM and 1000 nM (sheet 'Lestaurtinib' of Supplementary Table 1),run:Lestaurtinib_03172_R3,Plate:MR031",687 nM
same,potency estimated from few doses,"GAK; compound concentrations:100 nM and 1000 nM (sheet 'Lestaurtinib' of Supplementary Table 1),run:Lestaurtinib_03252_R1,Plate:MR032",707 nM
same,potency estimated from few doses,"GAK; compound concentrations:100 nM and 1000 nM (sheet 'Lestaurtinib' of Supplementary Table 1),run:Lestaurtinib_03252_R2,Plate:MR032",29.5 nM
same,potency estimated from few doses,"GAK; compound concentrations:100 nM and 1000 nM (sheet 'Lestaurtinib' of Supplementary Table 1),run:Lestaurtinib_03260_R1,Plate:MR033",784 nM
same,potency estimated from few doses,"GAK; compound concentrations:100 nM and 1000 nM (sheet 'Lestaurtinib' of Supplementary Table 1),run:Lestaurtinib_03260_R2,Plate:MR033",821 nM
same,potency estimated from few doses,"GAK; compound concentrations:100 nM and 1000 nM (sheet 'Lestaurtinib' of Supplementary Table 1),run:Lestaurtinib_03260_R3,Plate:MR033",793 nM
same,potency estimated from few doses,"IKBKE; compound concentrations:100 nM and 1000 nM (sheet 'Lestaurtinib' of Supplementary Table 1),run:Lestaurtinib_02339_R1,Plate:MR001",861 nM
same,potency estimated from few doses,"IKBKE; compound concentrations:100 nM and 1000 nM (sheet 'Lestaurtinib' of Supplementary Table 1),run:Lestaurtinib_02339_R2,Plate:MR001",585 nM

# From PMC11062922 (Nature Chemical Biology, 2023)
